Reference: the supplement of paper PMC12067093, “Discovery and optimisation of a covalent ligand for TRIM25 and its application to targeted protein ubiquitination” (Chemical Science, 2025)
Of roughly 21,000 targets only a part is listed; those with the largest changes were picked by preference.

Compound: Cc1cc(ccc1-c1ccccc1)C(=O)N1CCCN(CC1)C(=O)CCl [compound 10]
Experiment: probe-labelled cysteine peptide fold change vs DMSO (competition) (log2 fold change); higher = less target engagement (more negative = stronger competition)
Details: 10 µM; THP-1; incubation time: 4 h
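Further: competitive profiling in live THP-1 cells: cysteine peptides tagged with an iodoacetamide desthiobiotin (IA-DTB) probe, intensity after compound treatment relative to DMSO-treated cells.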

Going from “MAPK9_P45984_222_GCVIFQGTDHIDQWNK (UniProt P45984)” to “MYBL2_P10244_147_SCWTEEEDRIICEAHK (UniProt P10244)”, the “probe-labelled cysteine peptide fold change” value rises from -0.0703 to 0.166.

Going from “LRRC8A_Q8IWT6_768+776_GNRLECLPVELGECPLLK (UniProt Q8IWT6)” to “LYSMD2_Q8IV50_106_LFTNDCIFLK (UniProt Q8IV50)”, the “probe-labelled cysteine peptide fold change” value falls from -0.106 to -0.192.

Compared with “LRPPRC_P42704_380_EDGPSVFGSFFLQHCVTMNTPVEK (UniProt P42704)”, “MYD88_Q99836_168_FDAFICYCPSDIQFVQEMIR (UniProt Q99836)” is higher in “probe-labelled cysteine peptide fold change” value: 0.0471 for the first, 0.412 for the second.

First: MMTAG2_Q9BU76_103_EDFAEVCKR (UniProt Q9BU76)
Second: MICALL1_Q8N3F8_597_GSSGPQPAKPCSGATPTPLLLVGDR (UniProt Q8N3F8)
The “probe-labelled cysteine peptide fold change” value of the first is higher: -0.168 for the first, -0.17 for the second.

First: MPI_P34949_289_GDCVECMACSDNTVR (UniProt P34949)
Second: MTMR10_Q9NXD2_70_LICSNFK (UniProt Q9NXD2)
The “probe-labelled cysteine peptide fold change” value of the first is higher: 0.0622 for the first, -0.125 for the second.

Going from “LPIN3_Q9BQK8_443_SLRDPNPEHEPEPTLDTVDTIALSLCGGLADSR (UniProt Q9BQK8)” to MAK16_Q9BXY0_17_QFCSFK (UniProt Q9BXY0), the “probe-labelled cysteine peptide fold change” value falls from -0.112 to -0.115.

Compared with “LRP1_Q07954_3021_GGDPHSCK (UniProt Q07954)”, “MPC2_O95563_54_WGLVCAGLADMARPAEK (UniProt O95563)” is higher in “probe-labelled cysteine peptide fold change” value: -0.193 for the first, -0.141 for the second.

Going from “MFN1_Q8IWA4_513_LCSDFQEDIVFR (UniProt Q8IWA4)” to “MCMBP_Q9BTE3_249_VYEDWDCFK (UniProt Q9BTE3)”, the “probe-labelled cysteine peptide fold change” value rises from -0.0991 to -0.042.

Going from “MDN1_Q9NU22_2158_CLGEGGK (UniProt Q9NU22)” to “LYPLA1_O75608_144_LAGVTALSCWLPLR (UniProt O75608)”, the “probe-labelled cysteine peptide fold change” value rises from -0.171 to 0.21.

Going from “MMS19_Q96T76_331_REVFQTASERVEAEGLAALHSLTACLSR (UniProt Q96T76)” to “LIMD1_Q9UGP4_401_LSPTSLVHPVMSTLPELSCK (UniProt Q9UGP4)”, the “probe-labelled cysteine peptide fold change” value rises from -0.452 to -0.0884.

Going from “LILRB4_Q8NHJ6_330_SSPAADVQGENFCAAVK (UniProt Q8NHJ6)” to “MAPK9_P45984_177_TACTNFMMTPYVVTR (UniProt P45984)”, the “probe-labelled cysteine peptide fold change” value falls from -0.385 to -0.494.

First: MYCBP2_O75592_3241_DTICELCGESHPYPVTYHMR (UniProt O75592)
Second: MKS1_Q9NXB0_226_KYEHVLCTLK (UniProt Q9NXB0)
The “probe-labelled cysteine peptide fold change” value of the first is higher: -0.0846 for the first, -0.112 for the second.

Compared with “MARS_P56192_38_AEVLISTVGPEDCVVPFLTRPK (UniProt P56192)”, “MMADHC_Q9H3L0_261+262_HLGFSVDDLGCCK (UniProt Q9H3L0)” is lower in “probe-labelled cysteine peptide fold change” value: -0.0722 for the first, -0.412 for the second.

First: MCRS1_Q96EZ8_84_CSGSEPSSSEK (UniProt Q96EZ8)
Second: MYBBP1A_Q9BQG0_338_HYGEHVCTAK (UniProt Q9BQG0)
The “probe-labelled cysteine peptide fold change” value of the first is lower: -0.0254 for the first, 0.0441 for the second.

First: MTCH2_Q9Y6C9_49_QVCQLPGLFSYAQHIASIDGR (UniProt Q9Y6C9)
Second: MRC2_Q9UBG0_1234_TTSCDTK (UniProt Q9UBG0)
The “probe-labelled cysteine peptide fold change” value of the first is higher: -0.0446 for the first, -0.27 for the second.

First: MTREX_P42285_430_KMVEEVFSNAIDCLSDEDK (UniProt P42285)
Second: MMADHC_Q9H3L0_261_HLGFSVDDLGCCK (UniProt Q9H3L0)
The “probe-labelled cysteine peptide fold change” value of the first is lower: -0.306 for the first, -0.3 for the second.

Compared with “LRRFIP1_Q32MZ4_456_CMVEVPQELETSTGHSLEK (UniProt Q32MZ4)”, “LIMS1_P48059_240+252_GLAYCETHYNQLFGDVCFHCNR (UniProt P48059)” is higher in “probe-labelled cysteine peptide fold change” value: -0.167 for the first, 0.0277 for the second.

First: MYBBP1A_Q9BQG0_623_SPAESCDLLGDIQTCIR (UniProt Q9BQG0)
Second: MRPL53_Q96EL3_21_VQFCPFEK (UniProt Q96EL3)
The “probe-labelled cysteine peptide fold change” value of the first is lower: -0.0385 for the first, 0.0106 for the second.

For “LRRC47_Q8N1G4_367_LHEDLCEK (UniProt Q8N1G4)”, the “probe-labelled cysteine peptide fold change” value was -0.211.
